Reference: PubChem BioAssay AID1878 (Sanford-Burnham Center for Chemical Genomics, 2009)
Hit rate of the full screen: of about 1,000 compounds, about 200 (20%) were called active. A selection follows. Results with a measured potency or affinity are listed apart. A number with no mark means an inactive call. Cut-off read from the data, not from the text of the source: active = inhibition above about 55%; inactive = the rest.

These molecules were tested against Dual specificity protein phosphatase 3 (Homo sapiens) (UniProt P51452) (assay: VHR1 phosphatase inhibitors, biochemical (AID 1878)). Settings: recombinant VHR phosphatase, fluorogenic substrate; at 13.3 µM; hits give high values.
Sequence of Dual specificity protein phosphatase 3 (Homo sapiens) (P51452 whole entry, looked up): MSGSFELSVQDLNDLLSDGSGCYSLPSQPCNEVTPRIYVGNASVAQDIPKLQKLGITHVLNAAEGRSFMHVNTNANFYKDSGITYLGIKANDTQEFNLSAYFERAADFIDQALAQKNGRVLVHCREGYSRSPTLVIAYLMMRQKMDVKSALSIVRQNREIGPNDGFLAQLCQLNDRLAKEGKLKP
`CN(C)c1ccc(N=Cc2cccn2C)cc1` showed an inhibition of 0.6%. `Cc1cc(Cl)c2oc(C(=O)NC(C)c3ccncn3)c(C)c2c1` (centres undefined) was tested, and the inhibition was -5.8%. With `CN(CCCNC(=O)c1ccccc1F)CCCNC(=O)c1ccccc1F` the inhibition was 15.1%. `COc1ccc(CN2CCNC(=O)C2CC(=O)NCC2CCOCC2)c(C)c1C` (centres undefined) was tested, and the inhibition was 15.1%. `OC(CN1CCC(Cc2ccccc2)CC1)c1ccccc1` (centres undefined) was tested, and the inhibition was 3.5%. `CCn1c(=O)n(CC)c2cc(N3CCCC3)c(NC(=O)c3cccc(OC)c3)cc21` was tested, and the inhibition was 0.2%. For `C[n+]1cccc(C(=O)Nc2ccccc2)c1`, the inhibition was 13.8%. For `CN(C)c1ccc(NC(=O)Nc2ccc3c(c2)nnn3C)cc1`, the inhibition was 38.6%. `COc1cccc2[nH]c3c(=O)[nH]cnc3c12` showed an inhibition of -1.7%. For `Cc1cc2c(cc3c(=O)n(CC(=O)NCCCN4CC(C)CC(C)C4)ncn32)s1` (centres undefined), the inhibition was -3.8%. Molecule `CCN(C(=O)c1ccc(S(=O)(=O)N(C)C)cc1)C(C)C(=O)Nc1ccc(C)cc1` (centres undefined) has an inhibition of 5.9%. `CCn1c(=O)n(CC)c2cc(N3CCCC3)c(NC(=O)c3ccccc3F)cc21` showed an inhibition of -2.4%. Molecule `COc1cc(CCC(=O)NCc2ccc3c(c2)OCO3)cc(OC)c1OC` has an inhibition of 0.3%. `c1cc(-c2nnc3sc(C4CCCCC4)nn23)ccn1` was tested, and the inhibition was -3.4%. With `CCc1ccc(/C=C2/SC(=S)N(CCC(=O)Nc3ccc(C(=O)O)cc3)C2=O)cc1` the inhibition was 87.1% (active). With `O=C(Nc1ccc(-n2nncc2-c2ccco2)cc1)c1cc2ccccc2oc1=O` the inhibition was 96.1% (active). `Cc1ccc(OCC(=O)Nc2ccc(C(N)=O)cc2)cc1` showed an inhibition of 19.4%. Molecule `COc1ccc(C(CC(=O)Nc2ccccn2)N2Cc3ccccc3C2=O)cc1` (centres undefined) has an inhibition of 2.3%. `COc1ccc(-c2nnc(SC(C)C(=O)NNC(=O)c3ccc(C)cc3)o2)cc1` (centres undefined) gave an inhibition of -2.9%. For `CCOc1ccc(C(=S)N2CCCC2)c(OCC)c1`, the inhibition was -7.2%. `O=C(O)CCCNc1cc(N2CCC3(CC2)OCCO3)c2noc3c2c1C(=O)c1ccccc1-3` showed an inhibition of 12.8%. `CSc1sccc1/C=C(/C#N)C(=O)c1ccco1` was tested, and the inhibition was 28.9%. `Cc1cccc(NC(=O)c2cc3c(=O)n4ccccc4nc3s2)c1` was tested, and the inhibition was 93.3% (active). Molecule `COCCn1c(SCC(=O)Nc2cccc(C)n2)nnc1-c1ccco1` has an inhibition of 3.1%. `NC(=S)N=Nc1ccc(NN=C(N)N)cc1` was tested, and the inhibition was 40.2%. In the case of `O=C(Cn1ccnc1)c1ccc(Cl)cc1`, the inhibition is reported as 14.8%. Molecule `c1ccc(-c2ccnc3nc(N4CCN(c5ccccc5)CC4)nn23)cc1` has an inhibition of 19%. For `Cc1cccc(NC(=O)c2cc(-c3ccc(C)c(C)c3O)n[nH]2)c1`, the inhibition was 8.4%. `COc1ccc2c(c1)cc1c(=O)n(CC(=O)NC(C)CCc3ccccc3)nc(C)n12` (centres undefined) showed an inhibition of -4%. With `Nc1nonc1-c1nc2ccccc2n1CC(=O)N/N=C/c1ccc(-c2cccc(C(=O)O)c2)o1` the inhibition was 73.2% (active). Molecule `CCCCN(C)CCNC(=O)CCn1nc(-c2ccc(C)cc2)ccc1=O` has an inhibition of 49.7%. With `O=C(CN1C(=O)S/C(=C\c2ccc(-c3cc(C(=O)O)ccc3Cl)o2)C1=O)Nc1ccc2c(c1)OCO2` the inhibition was 91.9% (active). With `Cc1cc(-c2ccc(C)c(S(=O)(=O)NCCCN(Cc3ccccc3)C(C)C)c2)on1` the inhibition was 3.1%. For `COc1ccc(NC(=O)c2cn(CCC#N)nc2-c2ccc(OC)c(OC)c2)cc1`, the inhibition was -8.4%. In the case of `CN(C)C(=O)/C(=C/c1ccc(-c2cccc([N+](=O)[O-])c2)o1)NC(=O)c1ccccc1`, the inhibition is reported as 1.2%. In the case of `COc1ccc(OC)c(NC(=O)Cc2coc3ccc4ccccc4c23)c1`, the inhibition is reported as -4.5%. In the case of `Cc1ccccc1NC(=O)CN1C(=O)S/C(=C\c2ccc(-c3cc(C(=O)O)ccc3C)o2)C1=O`, the inhibition is reported as 67.4% (active). `CCCN1CCC(=O)N([C@H](CSc2ccccc2)CC(C)C)CC1` gave an inhibition of -3.5%. `O=C(CSc1n[nH]c(-c2ccccc2O)n1)NC1CCCCC1` was tested, and the inhibition was 2.6%. Molecule `Cn1c(SCC(=O)Nc2ccc(N3CCOCC3)cc2)nnc1-c1ccco1` has an inhibition of 1%. Work on `COc1cccc(C(N)=O)c1OC(=O)Cc1ccccc1F` yielded an inhibition of -0.1%. `O=C(NC(=S)Nc1ccccc1N1CCCC1)c1ccccc1Br` was tested, and the inhibition was -1.6%. `Cc1ccc(N2C(=O)c3ccccc3C2=O)nc1` was tested, and the inhibition was -3.1%. In the case of `O=C(COc1ccc2c(-c3ccccc3)cc(=O)oc2c1)Nc1cccnc1`, the inhibition is reported as 92.7% (active). In the case of `N#CC(c1cccnc1)N1CCOCC1` (centres undefined), the inhibition is reported as 5.3%. `CCOc1ccccc1N(C(=O)c1ccco1)C(C(=O)NC1CCCC1)c1cccs1` (centres undefined) was tested, and the inhibition was 14.1%. Work on `CC1CCN(CCCNC(=O)C2CCN(S(=O)(=O)N3CCC4(CC3)OCCO4)CC2)CC1` yielded an inhibition of 1.6%. Molecule `Clc1ccc2ccc3cccnc3c2n1` has an inhibition of -16.7%. With `Cc1ccc(C)c(NC(=O)C(c2ccccc2)N2CCOCC2)c1` (centres undefined) the inhibition was 6.5%. For `O=C(N/N=C/c1ccc([N+](=O)[O-])o1)c1cc2c(ccc3ccccc32)o1`, the inhibition was 98.8% (active). With `CC(=O)Nc1ccc(N2C(=O)CSC2c2cccc(Br)c2)cc1` (centres undefined) the inhibition was 1.4%. For `O=C(Nc1nnc(SCc2c(Cl)cccc2Cl)s1)c1ccc2ncsc2c1`, the inhibition was 66.9% (active). `CC1=C(C(=O)OCc2ccccc2)C(c2ccc([N+](=O)[O-])cc2)NC(=O)N1C` (centres undefined) was tested, and the inhibition was 2.8%. `Cc1ccc(-n2ncc3c2CCCC3NC(=O)CCc2cnccn2)cc1C` (centres undefined) showed an inhibition of -2.7%. `CCNC(=O)c1cc(Br)ccc1Cl` gave an inhibition of -8.7%. With `CCc1ccc(/C=C/c2c([N+](=O)[O-])c(=O)n(C)c(=O)n2C)cc1` the inhibition was 3.6%. In the case of `CCCCN(Cc1ccco1)C(=O)C1CCCN(c2ncnc3c2nc2n3CCCCC2)C1` (centres undefined), the inhibition is reported as -4.3%. With `CC1=C(C(=O)OCC2CCCCC2)C(c2ccc(F)cc2)NC(=O)N1` (centres undefined) the inhibition was -8.4%. For `CC1CCN(Cc2nnnn2CCCC(=O)N(C)C(C)c2ccccn2)CC1` (centres undefined), the inhibition was 7.9%. For `CC(C)Cn1c(C23CC4CC(CC(C4)C2)C3)n[nH]c1=S`, the inhibition was 10%. With `CCc1nnc(NC(=O)CCNC(=O)c2ccco2)s1` the inhibition was -5.4%. `Cc1cc(OCc2cc(C(=O)N(C)CCCN3CCOCC3)no2)cc(C)c1Cl` was tested, and the inhibition was -10.5%. For `CCOc1ccc(NC(=O)CCC(=O)NNC(=O)c2ccccc2Cl)cc1`, the inhibition was 2%. `CN1CCN(CCNC(=O)Cn2c(=O)c3cccn3c3ccc(F)cc32)CC1` was tested, and the inhibition was -1%. `OC(COC(c1ccc(F)cc1)c1ccc(F)cc1)CN1CCCC(C(F)(F)F)C1` (centres undefined) gave an inhibition of -7.4%. `COC(=O)c1ccc(CN2CCCC(CNC(=O)Cc3ccc(OC)cc3)C2)cc1` (centres undefined) gave an inhibition of -1%. With `COc1ccc(-c2nnc(Nc3nc4c(OC)cccc4s3)o2)cc1` the inhibition was 95.5% (active). With `CCOc1ccc(-c2cc(C(=O)NCCCN3CCCC3)c3ccccc3n2)cc1` the inhibition was -16.4%. With `N#Cc1c(N2CCCC2)nc(N)c2c(N)nc(N3CCCC3)cc12` the inhibition was 78.3% (active). With `CCOc1ccccc1OCCN1CCCC1` the inhibition was -12.9%. `CN(c1ccccc1)S(=O)(=O)c1nnc(NC(=O)C2CCCCC2)s1` was tested, and the inhibition was -1.3%. Work on `COc1ccc(CN(C)Cc2c(O)ccc3ccccc23)cc1` yielded an inhibition of -9%. `CC(C)CCN1CCC(n2nccc2NC(=O)C2CCOC2)CC1` (centres undefined) showed an inhibition of -5.2%. With `CC1(C)CC(NC(=O)C(c2ccccc2)c2ccccc2)CC(C)(C)N1` the inhibition was 24%. Molecule `O=C(O)c1ccc(NC(=S)NC(=O)C(c2ccccc2)c2ccccc2)cc1` has an inhibition of -6.3%. `Cn1cc(Cl)c(C(=O)Nc2nccs2)n1` showed an inhibition of 25.2%. Work on `Cn1c(=O)c2c(ncn2CCOc2ccc(F)cc2)n(C)c1=O` yielded an inhibition of -6.4%. For `CC(=O)N1c2ccc(S(=O)(=O)N(C)CC(=O)Nc3cccc(C)c3)cc2CC1C` (centres undefined), the inhibition was -2.3%. `CN1C=CC=C/C1=C1/SC(=S)N(Cc2ccccc2)C1=O` gave an inhibition of -8%. In the case of `Cc1ccc(NC(=O)NC(=O)CN2CCN(c3ccc(O)cc3)CC2)c(C)c1`, the inhibition is reported as -13.5%. `Cc1ccc(NC(=O)C2CCN(C(=O)c3ccco3)CC2)cc1` was tested, and the inhibition was -5.8%. Molecule `O=C(CCCC(=O)N(CC(=O)NC1CCCC1)c1cccc(F)c1)Nc1ccccn1` has an inhibition of -10.4%. In the case of `O=C(O)CSc1cc(NS(=O)(=O)c2cccc([N+](=O)[O-])c2)c2ccccc2c1O`, the inhibition is reported as 1.4%. With `Cc1ccc2c(c1)c(CC(=O)Nc1ccc(C)c(F)c1)c(C(=O)O)n2C` the inhibition was -6.8%. With `CC1CCN(CCNC(=O)C2CCCN(c3ncnc4c3nc3n4CCCCC3)C2)CC1` (centres undefined) the inhibition was 7.1%. For `N#Cc1c(-c2cccs2)nc(SCC(=O)c2ccc(Br)cc2)[nH]c1=O`, the inhibition was 95.4% (active). `CCN1CCN(C(=O)c2cc3ccc(OC)cc3[nH]2)CC1` was tested, and the inhibition was 10.9%. In the case of `CCOCCn1cnc2sc(C(=O)NCCCN3CCOCC3)c(C)c2c1=O`, the inhibition is reported as 9.7%. Molecule `C/C(=N\NC(=O)C1CCCC1)c1ccc(Cl)cc1` has an inhibition of 3.5%. In the case of `COc1ccc(NC2CCCN(C(=O)c3ccc(CSC)o3)C2)cc1OC` (centres undefined), the inhibition is reported as 20.5%. Work on `Cc1ccc2c(c1)N(CC(=O)NCCCN1CCCCC1)C(=O)CO2` yielded an inhibition of 2.3%. `O=[N+]([O-])c1cccc(S(=O)(=O)N2CCN(c3ccccn3)CC2)c1` showed an inhibition of -9.5%. With `CCC(C)Nc1nc2ccccc2n2c(C)nnc12` (centres undefined) the inhibition was 26.9%. Work on `O=C(NN1C(=O)C2C(C1=O)C1C=CC2C12CC2)c1ccccc1` (centres undefined) yielded an inhibition of 3.2%.
